# Cycloheximide cs – counter-screen for Shiga toxin inhibitors: cycloheximide protein synthesis inhibition | cell reporter, cycloheximide protein synthesis inhibition counterscreen | max response, % | 12% of 300,000 active | AID 2314; in the data active means max response mostly above about 13%, no sharp cut-off; inactive means mostly below about 14%; further: read at 38.3 µM for the half of the compounds with a filed dose; 0% is about no effect
# Pf growth 48h – P. falciparum growth inhibition at 48 hours (one generation); 5.9% of 310,000 active; Potency, µM (titrated, usually from 28.7 µM), inactives show at the highest dose activity change, negative = inhibition, hits mostly inhibitors; P. falciparum luciferase growth in erythrocytes, 48 h; further: potency means the concentration at half of the fitted maximal effect; on the % scale 0 is the no-effect control and ±100 the full control effect
#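 First compound was added to culture medium, then infected red cells at 0.1% parasitemia and 2% hematocrit (final). After incubation at 37 C under 5% CO2, luciferase detection reagent was dispensed and light output recorded.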
# HCMV antiviral – inhibitors of human cytomegalovirus. HFF cells, HCMV-luciferase reporter, 72 h; hits give low values. activity change, negative = inhibition, % at 57.5 µM. 4.5% of 410,000 active; in the data active means activity change below about -60%; inconclusive means no clear call, values can overlap the other calls; inactive means above about -39%; further: on the % scale 0 is the no-effect control and ±100 the full control effect
#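 Two compound doses tested in HFFs infected with HCMV-luciferase, MOI 1 PFU/cell, 72 h at 37C. Lysate luminescence read with OneGlo; data normalized against buffer-only and 10uM Salinomycin inhibitor controls.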
# Pf growth 96h – P. falciparum growth inhibition at 96 hour, primary screen for plastid delayed-death inhibitors. P. falciparum luciferase reporter growth, 96 h. Potency, µM (doses to about 28.7 µM), for the others: top-dose activity change, negative = inhibition, most hits filed as inhibitors. 6.9% of 320,000 active. AID 504834; further: potency means the concentration at half of the fitted maximal effect; on the % scale 0 is the no-effect control and ±100 the full control effect
#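 Two-generation exposure (96 h) targets delayed-death phenotype. Reporter parasites carrying integrated firefly luciferase, in red cells at 2% hematocrit and 0.05% parasitemia final, kept at 37 C, 5% CO2; luminescence loss indicates inhibition.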
# HCV inhibitor – HCV inhibition | Potency, µM (doses to about 41.8 µM), for inactives: top-dose activity change, negative = inhibition, usual class: inhibitors | 3.4% of 340,000 active | AID 651820 | Huh7.5.1 HCVcc-Cre infection, luciferase reporter, 44 h; further: potency means the concentration at half of the fitted maximal effect; on the % scale 0 is the no-effect control and ±100 the full control effect
#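 1,000 cells/well; 4 h culture; + compound; + HCVcc-Cre (~0.5 moi); 44 h; luciferase substrate, RT 15 min; read 15 sec.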
# Shiga toxin inh – blocks Shiga toxin action in Vero cells; AID 2315; 9.2% of 290,000 active; inhibition, % at 38.7 µM; Vero cells, Shiga toxin protein synthesis inhibition reporter; in the data active means inhibition mostly above about 28%, no sharp cut-off; inactive means mostly below about 43%; further: 0% is about no effect
# Numbers without * were called inactive; i = inactive; ? = inconclusive; nt = no result given. A selection: hits, their analogues and other compounds. The true share with any hit is near 21%. Unless noted, the call rests on the fitted dose curve; in most records, active means well fitted inhibition curve with a large enough effect; inconclusive means small, poorly fitted or top-dose-only effect, or another doubt; inactive means no such curve, though single readings can be large or run the other way.
SMILES,Cycloheximide cs,Pf growth 48h,HCMV antiviral,Pf growth 96h,HCV inhibitor,Shiga toxin inh
Cc1ccc(CNS(=O)(=O)c2ccc(C(F)(F)F)cc2)n1C,1,?,-12,-5%,17%,7
CN(C)CC(CCC(CN(C)C)C(O)(c1ccccc1)c1ccccc1)C(O)(c1ccccc1)c1ccccc1 (centres undefined),2,1.9µM*,-98*,1.9µM*,11µM*,-7
CCn1ncc(Br)c1C(=O)Nc1ccc(Cl)cn1,-2,13%,-65*,nt,15%,18
CCN(c1ccc(C)cc1C)S(=O)(=O)c1nnc(NC(=O)c2ccccc2OC)s1,nt,nt,-17,nt,nt,nt
O=C(NCCN1CCOCC1)c1ccc(N2CCCC2)c([N+](=O)[O-])c1,-2,35%,?,11%,6%,6
CCN(CC)CCN(Cc1cc2cc3c(cc2[nH]c1=O)OCO3)C(=S)NCC(C)C,-3,?,-22,3.7µM*,?,-20
Cc1ccc(C)c(NC(=S)Nc2ncccc2C)c1,36*,40%,-31,?,?,134*
Cc1ccc(C(=O)O/N=C2\CCSc3ccc(C)cc32)cc1,11,41%,-18,51%,13%,-3
Cc1ccc(-n2nc(CO)c(C(=O)NCCC(C)C)n2)cc1C,nt,nt,-36,nt,nt,nt
Cc1cc(C)c(S(=O)(=O)Nc2cccc(C(=O)O)c2)cc1S(=O)(=O)Nc1cccc(C(=O)O)c1,nt,nt,-14,nt,27%,nt
O=C(/C=C/c1cccs1)N1CCc2ccccc21,27*,247%,72,10%,-4%,-4
CCOc1ccccc1/C=C/C(=O)NCC(=O)N1CCC(N(C)C2CCCCC2C)CC1 (centres undefined),-1,?,?,23%,?,-10
COc1ccc(CC(=O)N2CCc3ccccc3C2)cc1,22*,12%,nt,8.3µM*,-7%,24*
Cc1cc(-n2c(C)cc(C(=O)CSc3nncn3C(C)C)c2C)no1,nt,?,-97*,?,6%,nt
O=C(NCCN1CCN(c2ccccc2Cl)CC1)Nc1ccccc1,-1,9%,45,-29%,0%,nt
Cc1ccc(Nc2nc(N)nc(CN3CCCCCC3)n2)cc1,-1,-8%,-1,nt,-13%,10
CCc1ccc2nc(NC(=O)Cn3cnc4ccccc4c3=O)sc2c1,29*,62%,4,42%,12%,53*
Cc1cc(C)cc(N(CC(=O)NC(C)(C)C)C(=O)CCC(=O)Nc2ccccn2)c1,-2,-9%,-6,10µM*,5%,-3
COc1cc(C2N(c3ccccc3)CCN2c2ccccc2)ccc1OC(C)=O,47*,20%,-63*,-14%,-11%,56
COC(=O)c1cc(Cl)c(NC(=O)c2cc(OC)c(OC)c(OC)c2)cc1OC,-3,18%,36,11%,-12%,-5
COc1ccc(C2/C=C\CN(CC(C)C)CC(=O)N2Cc2cccc(F)c2)cc1 (centres undefined),11,nt,-16,nt,?,i
O=[N+]([O-])c1cccnc1Sc1ccc(F)cc1,nt,nt,?,nt,14%,nt
Cc1ccc(NC(=O)Nc2ccc3c(c2)OCO3)c(OC(F)F)c1,48*,76%,62,7%,-27%,103*
COc1cc(C(=O)N(Cc2ccc(F)cc2)Cc2ccco2)cc(OC)c1OC,nt,nt,-22,nt,nt,nt
CC1(C(=O)NS(=O)(=O)c2ccccc2Cl)CCN1C(=O)CCc1ccccc1 (centres undefined),nt,nt,3,nt,nt,nt
SMILES,Cycloheximide cs,Pf growth 48h,HCMV antiviral,Pf growth 96h,HCV inhibitor,Shiga toxin inh
O=C(c1ccc2c(c1)OCCCO2)c1cccs1,31*,435%,99,44%,-8%,44*
Cc1csc(=O)n1CC(=O)OCc1cccc2ccccc12,45*,8%,-16,2%,1%,79*
N#Cc1ccccc1Cn1c(=O)n(-c2cccc(C(F)(F)F)c2)c(=O)c2sccc21,nt,nt,5,nt,nt,nt
COc1ccccc1NC(=O)c1nc(SCc2ccc(F)cc2)ncc1Cl,nt,nt,18,nt,nt,nt
Fc1cccc(C2NN=C(c3ccccc3)S2)c1 (centres undefined),73*,270%,91,246%,4%,112*
COc1ccc(CNc2ccc([N+](=O)[O-])cn2)cc1,28*,144%,14,-25%,4%,59*
CN(c1ccccc1)S(=O)(=O)c1cccc(C(=O)NC2CCCC2)c1,nt,nt,27,nt,-14%,nt
Cc1c(P(=O)(c2ccccc2)c2ccccc2)c2ccccc2n1C,nt,nt,5,nt,nt,nt
CC(=O)c1ccc(NC(=O)COC(=O)c2ccccc2Sc2ccccc2C#N)cc1,15*,32%,-12,48%,11%,2
COc1cccc(CN2CC(C(=O)NCCCc3ccc(C)cc3)CCC2=O)c1 (centres undefined),19*,-6%,67,34%,-2%,48
CN(C(=O)COc1coc(CN2CCN(c3ccccc3)CC2)cc1=O)c1ccccc1,nt,-13%,-16,13µM*,-3%,nt
O=[N+]([O-])c1cccc(CSc2ncnc3ccccc23)c1,10,-3%,-81*,?,-27%,25
CCOC(=O)c1sc(NC(=O)CSC(=S)N2CCN(C)CC2)nc1C,8,8.3µM*,-20,?,13µM*,26
CCOC(=O)Cc1c(C)nc2cc(-c3ccc(C(C)(C)C)cc3)[nH]n2c1=O,10,16%,-29,nt,13µM*,2
CC(=O)c1ccc(NC(=O)NCCc2c[nH]c3ccccc23)cc1,nt,nt,52,nt,nt,nt
O=C(Nc1nc(-c2ccc(S(=O)(=O)N3CCCC3)cc2)cs1)C1COc2ccccc2O1 (centres undefined),5,9.3µM*,?,-7%,2.2µM*,23
Cc1ccc(S(=O)(=O)N2CCOCC2)cc1NC(=O)CN1CCN(c2ccc(O)cc2)CC1,-4,?,-61*,?,19%,15
CN(C)c1ccc(NS(=O)(=O)c2cc3c4c(c2)CC(=O)N4CCC3)cc1,4,-26%,?,?,-25%,33
CC1CC1C(=O)OCc1cc(=O)n2cc(Br)ccc2n1 (centres undefined),29*,71%,-83*,33%,12%,117
Nc1nc(N)nc(-c2ccc(Cl)cc2)n1,29*,nt,1,107%,-8%,25
CC(=O)Nc1nc(=O)c2ccccc2s1,-7,26%,1,-28%,7%,32
O=C(/C=C\c1ccc2c(c1)OCO2)CC1(O)C(=O)Nc2ccccc21 (centres undefined),6,26%,71,-18%,22%,-4
CCOc1ccc(NC(=O)CSc2oc(-c3ccco3)nc2S(=O)(=O)c2ccc(Cl)cc2)cc1,nt,nt,9,nt,nt,nt
COc1ccccc1CC1C(=O)C2CCN1CC2 (centres undefined),-4,-5%,17,-1%,-1%,0
CCCc1cc(C(=O)Nc2ccccc2SC)no1,62*,109%,-8,?,-2%,88*
CCn1cc(C(=O)NCCc2ccc(OC)c(OC)c2)c(=O)c2cc(S(=O)(=O)N3CCC(C)CC3)ccc21,nt,nt,-24,nt,nt,nt

# High-throughput results as filed in PubChem.
